# PubChem BioAssay (NCI)
# Compounds without any hit were thinned out: in the full panel of roughly 83,000, 20% have a hit.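 Each cell line was grown in a 96-well plate and treated with one concentration of compound for 48 hours. Values below 10 were considered active.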 Unmarked numbers belong to inactive results. The source made the active and inactive calls.
# Experiments:
# Assay in all cases: NCI-60 one-dose screen, 48 h (100 = growth as untreated, 0 = no growth, -100 = all killed)
# Conditions in all cases: 10 µM unless noted
# [1] = tested on: NCI-H23 lung
# [2] = tested on: NCI-H322M lung
# [3] = tested on: HOP-62 NSCLC
# [4] = tested on: NCI-H460 lung
# [5] = tested on: HOP-92 NSCLC
# [6] = tested on: NCI-H522 lung
# [7] = tested on: A549/ATCC NSCLC
# [8] = tested on: 786-0 renal
# [9] = tested on: COLO 205 colon
# [10] = tested on: DU-145 prostate
Compound,growth [1],growth [2],growth [3],growth [4],growth [5],growth [6],growth [7],growth [8],growth [9],growth [10]
CCCCCCn1c(=N)n(CC(O)COc2cccc(C)c2)c2ccccc21 (centres undefined),11%,-42.8% (active),-74.6% (active),-68.1% (active),-6.11% (active),-74.5% (active),-32.3% (active),-86.5% (active),-94.4% (active),-22.4% (active)
COc1ccc(-c2cc(=O)c3c(OC)c4ccoc4c(/C=C/C=O)c3o2)cc1,40.5%,51.2%,15.5%,64.8%,72.4%,88.3%,90.7%,82.8%,99%,24.8%
Cc1ccc(S(=O)(=O)c2c(COC(=O)c3cccc(C)c3)c(-c3ccccc3)nn2C)cc1,94.5%,-4.7% (active),18.1%,102%,71.4%,-33.1% (active),-32.7% (active),106%,-95.9% (active),116%
COc1ccc(Br)c(/C=C2\SC(=Nc3ccc(O)cc3)NC2=O)c1,92.1%,99.8%,96.2%,102%,83.2%,77.2%,87.2%,82.8%,102%,98.1%
COc1ccc(Cn2c(Br)c3c(c2Br)-c2nc(NC(=O)c4ccc(OC)cc4)sc2CC3)cc1,81.3%,56.4%,68.6%,77.4%,50.6%,72%,79.7%,61.8%,103%,78%
O=c1cc(NC2CCN(CCCc3ccccc3)CC2)c2cc(Cl)ccc2o1,-1.92% (active),0.794% (active),0.321% (active),-6.31% (active),-26.1% (active),-31.2% (active),0.692% (active),18.1%,-98.4% (active),15.5%
Cc1ccc2c(n1)C(=O)C(Oc1ccc(Br)cc1)=CC2=O,94.5%,99.6%,116%,99.1%,108%,-27% (active),100%,104%,,110%
CC1=CCC(OC(=O)C(C)(C)CCC(O)(C(=O)OC2(C(C)C)CCC3(C)OC3C2)C(C)C)(C(C)C)CC1 (centres undefined),-73.2% (active),-93% (active),-66.7% (active),-84.2% (active),-71.7% (active),-76.3% (active),-82.8% (active),-90.5% (active),-61.5% (active),-95.8% (active)
O=C(NCCCN1CCC(N2CCCCC2)CC1)C1=Cc2cc(Br)ccc2OC1,56.2%,69.2%,87.9%,13.8%,80.7%,31%,49.1%,53.5%,46.1%,68.7%
CN(C)CCNc1cc(-c2ccccc2)nc2ccccc12,-32.9% (active),8.29% (active),-65.4% (active),0.75% (active),-68.6% (active),-90.6% (active),-53.8% (active),-79.2% (active),-73.7% (active),-62.1% (active)
Brc1ccc(Nc2nc3ccccc3nc2Nc2ccc(Br)cc2)cc1,-16.4% (active),-13.1% (active),-63.4% (active),2% (active),-25.9% (active),-54.1% (active),-6.83% (active),-30.2% (active),-96.2% (active),14.2%
Cc1ccc(NCCNCC(O)CO)c2c(=O)c3ccccc3sc12 (centres undefined),29.6%,25.1%,20.3%,-66.3% (active),-2.88% (active),26.6%,-2.08% (active),27.1%,-87.2% (active),11.9%
